# According to PubChem BioAssay (NCATS):
# Results filed as inconclusive are left out. The source made the active and inactive calls. Calls come from the whole dose curve; as a rule, active = well fitted cell-killing curve with a large enough effect; inconclusive = small, poorly fitted or top-dose-only effect, or effect the other way; inactive = no such curve, though single readings can be large or run the other way.
# Test: Viability qHTS for spleen associated tyrosine kinase inhibitor (SYKi) drug resistant MV4-11 cells (AID 1963824); note: nearly all actives have a fitted effect of over 35% in size
# Conditions: SYKi-resistant MV4-11 viability, CellTiter-Glo, 72 h; series mostly up to 45 µM
# Outline: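 SYK inhibitor-resistant MV4-11 AML cells, 500 per well, added to predispensed compounds and incubated 72 hr at 37 C, 5% CO2. Viability measured by CellTiter-Glo luminescence after 10 min at room temperature.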
# Potency is the fitted concentration of half-maximal effect.
Compound,Potency,"viability, % of control"
CN(Cc1ccc(C(=O)O)cc1)c1ccc(OCc2c(-c3c(Cl)cccc3Cl)noc2C2CC2)nc1C(F)(F)F,16.4 µM (active),
C[C@@H]1C(=O)OC[C@H]2C(C(=O)O)=C[C@@H]3CC(C)(C)C[C@]312,inactive,
CC[C@H](C)/C=C(C)/C=C/C1=CC2=C(Cl)C(=O)[C@](C)(O)[C@H](OC(C)=O)[C@H]2CO1,7.18 µM (active),
N#CC1C(=O)Nc2scc(-c3ccc(-c4ccccc4O)cc3)c2C1=O (stereo not given),inactive,
C[C@@H](OC(=O)/C=C/c1ccc(O)cc1)C1=C[C@]2(C=C[C@@H]3C(C(=O)O)=CO[C@@H](O[C@@H]4O[C@H](CO[C@@H]5O[C@H](CO)[C@@H](O)[C@H](O)[C@H]5O)[C@@H](O)[C@H](O)[C@H]4O)[C@@H]32)OC1=O,inactive,
C[C@@H]1O[C@@H](O[C@@H]2[C@@H](O)[C@H](O[C@H]3[C@H](O[C@H]4CC[C@@]5(C)C(CC[C@]6(C)C5CC=C5[C@@H]7CC(C)(C)CC[C@]7(C(=O)O[C@@H]7O[C@H](CO)[C@@H](O)[C@H](O)[C@H]7O)CC[C@]56C)C4(C)C)O[C@H](C(=O)O)[C@@H](O)[C@@H]3O)OC[C@H]2O)[C@H](O)[C@H](O)[C@H]1O (stereo not given in full),,87.3% [at 9.25 µM] (inactive)
C[C@@H]1O[C@@H](O[C@H]2[C@H](OC(=O)[C@]34CCC(C)(C)C[C@H]3C3=CCC5[C@@]6(C)C[C@H](O)[C@H](O[C@@H]7O[C@H](CO)[C@@H](O)[C@H](O)[C@H]7O)[C@@](C)(CO)C6[C@H](O)C[C@@]5(C)[C@]3(C)CC4)OC[C@H](O)[C@@H]2O)[C@H](O)[C@H](O)[C@H]1O[C@@H]1OC[C@@H](O)[C@H](O[C@@H]2OC[C@](O)(CO)[C@H]2O)[C@H]1O (stereo not given in full),,102% [at 9.25 µM] (inactive)
CCCC(=O)Nc1cccc(NC(=O)c2ccccc2Br)c1,inactive,
CC1COC(Nc2ccc3ncnc(Nc4ccc(OCc5nccs5)c(Cl)c4)c3c2)=N1 (stereo not given),9.2 µM (active),
CN(C)C(CCOc1cccc2ccccc12)c1ccccc1 (stereo not given),14.6 µM (active),
C=CC(=O)Nc1cc(Nc2ncc(Cl)c(-c3c[nH]c4ccccc34)n2)c(OC)cc1N(C)CCN(C)C,0.0146 µM (active),
O=S(=O)(NC1CCNCC1)c1cc(S(=O)(=O)c2ccccc2)ccc1C(F)(F)F,inactive,
CC(=O)OC1C=C(C(=O)O)C2(CO)CCC(C)C(C)(CCc3ccoc3)C2C1 (stereo not given),inactive,
Fc1ccc(N2CCCCC2)c(NC(=S)c2ccncc2)c1,9.2 µM (active),
CC/C=C\CC1C(=O)CCC1CC(=O)OC (stereo not given),inactive,
COc1cc(-c2cc(-c3ccc(N4CCNCC4)cc3)cnc2C)cc(OC)c1OC,8.33 µM (active),
COc1cc2c(cc1O)CC[C@@H]1[C@@H]2CC[C@]2(C)[C@@H](O)CC[C@@H]12,0.934 µM (active),
O=C(O)CC(=O)OC[C@H]1O[C@@H](Oc2ccc3c(c2)OC[C@H]2c4cc5c(cc4O[C@@H]32)OCO5)[C@H](O)[C@@H](O)[C@@H]1O,inactive,
C=CC(C)(CC/C=C(\C)CC/C=C(\C)CC(O)/C=C(\C)C(=O)O)O[C@@H]1O[C@H](CO)[C@@H](O)[C@H](O)[C@H]1O[C@@H]1O[C@H](CO)[C@@H](O)[C@H](O)[C@H]1O (stereo not given in full),inactive,
CN(Cc1cccs1)c1ncnc2ccc(-c3ccc4c(c3)OCO4)cc12,11.6 µM (active),

Compound,Potency,"viability, % of control"
CC(=O)O[C@@H]1C[C@H](O)[C@@]23CO[C@H](O)[C@]1(C)C2C[C@@H](O)[C@]1(C)C3C(=O)[C@H](OC(C)=O)[C@@]2(C)[C@H](c3ccoc3)C[C@H]3O[C@]321 (stereo not given in full),0.0343 µM (active),
CCN(CC)CCNc1ccc2ncn3c4ccc(O)cc4c(=O)c1c23,0.291 µM (active),
C[C@@H]1CC[C@]2(C(=O)O[C@@H]3O[C@H](CO)[C@@H](O)[C@H](O)[C@H]3O)CC[C@]3(C)C(=CCC4[C@@]5(C)C[C@@H](O)[C@H](O)[C@](C)(C(=O)O)C5CC[C@]43C)[C@@H]2[C@]1(C)O (stereo not given in full),inactive,
CN(C)CCCn1cc(C2=C(c3c[nH]c4ccccc34)C(=O)NC2=O)c2ccccc21,0.116 µM (active),
CC(=O)O[C@@H]1[C@@H](O)[C@H](O[C@H]2CC[C@]34C[C@]35CC[C@]3(C)[C@@H]([C@@]6(C)CC[C@@H](C(C)(C)O)O6)[C@@H](O)C[C@@]3(C)[C@@H]5C[C@H](O[C@@H]3O[C@H](CO)[C@@H](O)[C@H](O)[C@H]3O)[C@H]4C2(C)C)OC[C@H]1O,inactive,
CN(C)CCOc1cc(NS(=O)(=O)c2c(Cl)cc(C(F)(F)F)cc2Cl)ccc1Cl,inactive,
CN(C)c1ccc(Nc2c3ccc(NC(=O)CCN4CCCC4)cc3nc3cc(NC(=O)CCN4CCCC4)ccc23)cc1,4.11 µM (active),
Cc1nc(C#Cc2ccnc(Cl)c2)c(C)n1-c1ccc(OC(F)(F)F)cc1,23.1 µM (active),
COc1cc(C(=O)OC[C@H]2O[C@H](O[C@@]3(CO)O[C@@H](CO)[C@H](O)[C@H]3O)[C@H](O)[C@@H](O)[C@@H]2O)ccc1O,inactive,
CC(O)C(O)/C=C/C=C/C(=O)O[C@@H]1C=C2COC(=O)[C@]2(O)[C@@]2(C)CCCC(C)(C)C12 (stereo not given in full),inactive,
CC(=O)OC[C@@]12[C@@H](OC(C)=O)C[C@@H](C)[C@](C)([C@@H]3C[C@H]4C=CO[C@H]4O3)[C@H]1CCC[C@]21CO1,inactive,
OCC1OC(Oc2cc(O)cc(/C=C/c3ccc(O)cc3)c2)C(O)C(O)C1O (stereo not given),inactive,
COc1cc(C[C@H]2COC(=O)[C@@H]2Cc2ccc(O)c(OC)c2)ccc1O,inactive,
[N-]=[N+]=N[C@]1(CO)O[C@@H](n2ccc(=O)[nH]c2=O)[C@@H](O)[C@@H]1O,inactive,
O=C1NC(=O)C(c2cn3c4c(cccc24)CCC3)C1c1c[nH]c2ccccc12 (stereo not given),0.92 µM (active),
C=C1OC2CC(C(=O)O)C=CC2NC1=O (stereo not given),2.91 µM (active),
C[C@@H]1O[C@@H](O[C@H]2[C@H](OC(=O)[C@]34CCC(C)(C)C[C@H]3C3=CCC5[C@@]6(C)CC[C@H](O[C@@H]7O[C@H](CO[C@@H]8OC[C@H](O)[C@H](O)[C@H]8O)[C@@H](O)[C@H](O)[C@H]7O)C(C)(C)C6CC[C@@]5(C)[C@]3(C)C[C@H]4O)OC[C@@H](O)[C@@H]2O)[C@H](O)[C@H](O)[C@H]1O[C@@H]1OC[C@H](O)[C@H](O[C@@H]2OC[C@@H](O)[C@H](O)[C@H]2O)[C@H]1O (stereo not given in full),,84.6% [at 9.25 µM] (inactive)
C#Cc1cccc(Nc2nc3cc(C(=O)O)ccc3c3cncnc23)c1,2.91 µM (active),
CNCc1cc(-c2ccccc2F)n(S(=O)(=O)c2cccnc2)c1,13 µM (active),
CC(C)=C1CC2[C@](C)(CC[C@@H](OC(=O)C3(C)OC3C)[C@@]2(C)O)CC1=O (stereo not given in full),inactive,
